We go through 40 molecules from PubChem BioAssay (EPA / NIEHS).

Active and inactive are the calls of the source. How the source made its calls: active means hit-call score of the fitted dose curve at least 0.9, where 1 is the maximum; inactive means score below 0.9.

Myc proto-oncogene protein (Homo sapiens), sequence (P01106 whole entry, looked up): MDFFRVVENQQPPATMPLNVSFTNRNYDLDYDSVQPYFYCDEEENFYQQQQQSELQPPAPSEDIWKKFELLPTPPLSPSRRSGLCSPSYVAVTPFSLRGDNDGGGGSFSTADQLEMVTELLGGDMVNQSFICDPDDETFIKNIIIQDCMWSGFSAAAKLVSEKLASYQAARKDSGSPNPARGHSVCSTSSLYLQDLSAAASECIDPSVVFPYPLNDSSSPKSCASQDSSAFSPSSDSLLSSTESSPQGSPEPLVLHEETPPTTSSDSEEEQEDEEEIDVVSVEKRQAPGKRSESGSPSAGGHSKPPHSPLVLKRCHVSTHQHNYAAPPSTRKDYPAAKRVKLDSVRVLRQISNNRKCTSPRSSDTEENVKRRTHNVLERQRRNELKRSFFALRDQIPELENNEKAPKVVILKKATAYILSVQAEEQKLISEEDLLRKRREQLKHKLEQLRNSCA

This assay concerns the target Myc proto-oncogene protein (Homo sapiens) (UniProt P01106). The experiment in a line: ATG_Myc_CIS: Attagene CIS-FACTORIAL HepG2 Assay for human Myelocytomatosis (Myc) Proto-Oncogene Transcription Factor (AID 2282990). Particulars: HepG2, Attagene cis-reporter transcription factor activity; actives raise or lower the signal. Here is the method:
ATG_CIS is a cell-based, multiplexed-readout assay that uses HepG2, a human liver cell line, with measurements taken at 24 hours after chemical dosing in a 24-well plate.ATG_Myc_CIS is one of 52 assay component(s) measured or calculated from the ATG_CIS assay. It is designed to make measurements of mRNA induction, a form of inducible reporter, as detected with fluorescence intensity signals by Reverse transcription polymerase chain reaction (RT-PCR) and Capillary electrophoresis technology.Data from the assay component ATG_Myc_CIS was analyzed into 1 assay endpoint. This assay endpoint, ATG_Myc_CIS, was analyzed with bidirectional fitting relative to DMSO as the negative control and baseline of activity. Using a type of inducible reporter, measures of mRNA for gain or loss-of-signal activity can be used to understand the reporter gene at the transcription factor-level as they relate to the gene MYC. Furthermore, this assay endpoint can be referred to as a primary readout, because this assay has produced multiple assay endpoints where this one serves a reporter gene function. To generalize the intended target to other relatable targets, this assay endpoint is annotated to the dna binding intended target family, where the subfamily is basic helix-loop-helix leucine zipper.
Human liver HepG2 cells are transiently transfected with multiple reporter transcription units (MRTUs) in 6-well plates using FuGene 6 reagent (Roche; 3 ml FuGene/1 mg DNA). The MRTU constructs are regulated by a cis-regulating element (promoter). […] A major difference between the CIS and TRANS system is that in CIS activities of endogenous TFs are measured, whereas the TRANS assay evaluates changes in activities of exogenous, chimeric NR-Gal4 proteins. […] At the end of 24 hour incubation, total RNA was isolated using TriZol reagent (Invitrogen). The isolated RNA is then reverse-transcribed using oligo(dT) primer and Mo-MLV reverse transcriptase (Invitrogen) with DNAse I (Ambion) treatment for 30 min. The one-tenth of the produced cDNA was amplified by PCR using Taq DNA polymerase (Invitrogen) and two reporter sequence-specific primers. The PCR products were fluorescently labeled by primer extension with 6-arboxyfluorescein (6-FAM) 5'-labeled reporter sequence-specific primer (2 min at 95 C, 20 s at 68 C and 10 min at 72 C) and these products were digested with 5U of HpaI (New England Biolabs) for 2h at 37 C. The fragments were purified using Qiaquick PCR columns (Qiagen), analyzed on an ABI 3130xL genetic analyzer (Applied Biosystems) with peak positions identified by using a set of X-rhodamine (ROX)-labeled MapMarker1000 molecular weight standards (BioVentures). The raw capillary electrophoresis data was processed using Attagraph software (Attagene).
Turning to `CCOC(=O)c1ccccc1N`, the molecule was classed as inactive.

On to `O=S(=O)(c1ccc(O)cc1)c1ccc(O)cc1`, for which the outcome was inactive. Regarding `CCCCc1ccccc1`, the result was inactive. As to `CCC1(c2ccccc2)C(=O)N=C(O)NC1=O` (stereo not given), the result was inactive.

What is called AC50 is the concentration at which the activity in the assay is half-maximal. Turning to `O=c1ssc(Cl)c1Cl`, the concentration at half-maximal activity (AC50) is 33.4 µM (active). As for `O=c1[nH]c2ccccc2c(=O)o1`, the molecule was called inactive. `O=S(=O)(F)C(F)(F)C(F)(F)C(F)(F)C(F)(F)C(F)(F)C(F)(F)C(F)(F)C(F)(F)F`: the molecule was classed as inactive. On to `Nc1ccc(Sc2ccc(N)cc2)cc1`, for which the molecule was classed as inactive. With `CCOS(=O)(=O)OCC`, the result was inactive. For the molecule `Cc1ccc([N+](=O)[O-])cc1C`, the call was inactive.

For `CCOP(=O)(O)C(N)=O`, the result was inactive. On to `CCOP(=S)(Oc1ccc([N+](=O)[O-])cc1)c1ccccc1` (stereo not given), for which the outcome was inactive.

In the case of `O=C(O)C=CC(F)(C(F)(F)F)C(F)(F)F`, the outcome was inactive. For `CCOc1ccc(C(C)(C)COCc2cccc(Oc3ccccc3)c2)cc1`, the molecule was called inactive. With `CC(O)C#N` (stereo not given), the outcome was inactive. The same measure, in the same setting: next, `Nc1ccc2ccccc2c1`: “inactive”. On the same count and under the same terms, with `OCC(F)(F)OC(F)(F)C(F)(F)OC(F)(F)C(F)(F)OC(F)(F)F` the entry was “inactive”. For the molecule `CCNc1nc(Cl)nc(NC(C)(C)C)n1`, the outcome was inactive. For the molecule `CCOP(=S)(NC(C)C)Oc1ccccc1C(=O)OC(C)C` (stereo not given), the call was inactive. For the molecule `O=S1(=O)OCC2C(CO1)C1(Cl)C(Cl)=C(Cl)C2(Cl)C1(Cl)Cl` (stereo not given), the AC50 is 172 µM (active). Regarding `Cc1cc(C)c(C(=O)P(=O)(c2ccccc2)c2ccccc2)c(C)c1`, the AC50 is 49.1 µM (active). For the molecule `c1ccc2c(c1)sc1ccccc12`, the molecule was called inactive. `CCOP(=S)(OCC)SCn1nnc2ccccc2c1=O`: the call was inactive. `CC(=O)c1ccc(-c2ccccc2)cc1`: the outcome was inactive. Consider `Cc1ccc2c(c1N)C(=O)c1ccccc1C2=O`, for which the molecule was called inactive. Take `CCOP(=S)(OCC)SCSc1ccc(Cl)cc1`: the result was inactive. For the molecule `O=C(O)C(Cl)Cl`, the molecule was classed as inactive. As to `CCN(CC)c1ccccc1`, the result was inactive. Take `Nc1ccc([N+](=O)[O-])cc1Cl`: the outcome was inactive.

Take `CC1=C(C(=O)Nc2ccccc2)S(=O)(=O)CCO1`: the molecule was classed as inactive. As for `O=[N+]([O-])c1cc(Cl)ccc1Cl`, the molecule was classed as inactive. On to `COP(N)(=S)OC`, for which the outcome was inactive. `O=P(Oc1ccccc1)(Oc1ccccc1)Oc1ccccc1`: the result was inactive.

With `CC1(C)CN=C(NN=C(/C=C/c2ccc(C(F)(F)F)cc2)/C=C/c2ccc(C(F)(F)F)cc2)NC1`, the outcome was inactive. Take `O=C(CBr)OCc1ccccc1`: the molecule was classed as inactive. Consider `CCC(C)(C)c1ccc(O)cc1`, for which the outcome was inactive.

As to `N#Cc1cc([N+](=O)[O-])ccc1N`, the outcome was inactive. With `Oc1ccccc1Br`, the call was inactive. On the same count and under the same terms, next, `Cn1[nH]nnc1=S`: “inactive”; `ClC(Cl)c1ccccc1`: “inactive”.
